Test results: PMC13494018
A number with no mark means an inactive call. No rule for the calls is given here.

B1: design_618_d4ffd631-0ea2-432e-ba0f-bd3d6297b2a0_2173_dldesign_0_cycle1_af2pred (protein)
chain: SSAKEKAKKLAEEAKKIADKAIAQAKALAADKGAANAVLLDAIKELSELAKKAYALDPAYADKINAYAQELVKQMAAIAG
B2: design_618_d4ffd631-0ea2-432e-ba0f-bd3d6297b2a0_2266_dldesign_0_cycle1_af2pred (protein)
chain: SADVELGKEKGKELAEKIKEAAKKGLKAGDPEAAGKEMNKIVQEAIKFAATLSPEAASVLLSIVIETAKEESAKLKAA
B3: design_619_5728adc2-0aea-404f-92dd-a4575c53f550_1117_dldesign_0_cycle1_af2pred (protein)
chain: SAAAAAAAGALAVEEAKRFAEEQLAYGKAEDPGVGMQAIATYANRKAVEYASDPATASAIVSIGVEAMEELARWRREREA
B4: design_619_5728adc2-0aea-404f-92dd-a4575c53f550_396_dldesign_0_cycle1_af2pred (protein)
chain: DEAKKQAEKHYKLAKEHLEKAIASKDEKEAKAHVSRARLNALAAASLDPSVAPEMLAMLKATAEALKDHPEAKAEAEEAAKLVAQLA
B5: design_618_d4ffd631-0ea2-432e-ba0f-bd3d6297b2a0_2235_dldesign_0_cycle1_af2pred (protein)
chain: EEDEKILESAKKMKEVAKDLAEYAKTSTAEVAKIAANSAEALARILKETAKESKKKEEIEKLAKEAEEYAKEAKETAKKK
B6: design_618_d4ffd631-0ea2-432e-ba0f-bd3d6297b2a0_2000_dldesign_0_cycle1_af2pred (protein)
chain: RAAAVEAALAYARAVAETDASLEAARAAFERAKALLPEAPEAAGTLAGAALVAGSNPALGERLFAAGAARAA
B7: design_619_5728adc2-0aea-404f-92dd-a4575c53f550_103_dldesign_0_cycle1_af2pred (protein)
chain: SEAERYAEAAKKLAQVAKDIAAAFPANPELKKEAEKAKKYAEKAEKLVKEGGSAEEVLKEYEKARAALARATKLAIAA
B8: design_619_5728adc2-0aea-404f-92dd-a4575c53f550_649_dldesign_0_cycle1_af2pred (protein)
chain: GEELAKEVEKKAKEVLEKVKEKAKEIAAKGTPEQAREAKGLVARARAYAIAAVGAARTIPELAKRYLELAKKEAERL
B9: design_619_5728adc2-0aea-404f-92dd-a4575c53f550_175_dldesign_0_cycle1_af2pred (protein)
chain: AAAQQQAIGNAAIRTADIAMATAKKLIKEDPAKGKEVAEQAVGILEGAAKAAPSTAATLLAEAKKVKEETEKAIKEA
B10: design_618_d4ffd631-0ea2-432e-ba0f-bd3d6297b2a0_2243_dldesign_0_cycle1_af2pred (protein)
chain: AAAAATALAKATAEALVRSAERGNAETARKLAEVAKGLAEGEAAAGDEEAAKAAAEAAKKIEAIAKEKAA
B11: design_619_5728adc2-0aea-404f-92dd-a4575c53f550_440_dldesign_0_cycle1_af2pred (protein)
chain: VTPEASKIAANSALALAKNILENVGVMSPEEAAGAVQVVVDLVKNSLPSEKEKHVEIAEVLKEAAKKNPANAAVLEAGAKAIEEIL
B12: design_619_5728adc2-0aea-404f-92dd-a4575c53f550_437_dldesign_0_cycle1_af2pred (protein)
chain: AAAEEAALAKAKKEAAEAAVKAVEYAARAGDPALAAKATRLLHEAQLTTDLEEAKKYLEEIKKLLKEAKERAE
B13: design_619_5728adc2-0aea-404f-92dd-a4575c53f550_1087_dldesign_0_cycle1_af2pred (protein)
chain: GPEVAERVARSARGIAEVLRGLADSIRAAGGSPAAEERVRAAAEEAERLAREAEEAAGDAEVARRLAEEANRLLQEATAVAMADLQAV
B14: design_619_5728adc2-0aea-404f-92dd-a4575c53f550_927_dldesign_0_cycle1_af2pred (protein)
chain: AAALDSARGEAAVTAAKLYGLAYKLDPELGAQAAAALAAILRDKATAVEGAKAAAAVAEKLKEKDPENAGELEKKLKELAEKLKAA
B15: design_619_5728adc2-0aea-404f-92dd-a4575c53f550_302_dldesign_0_cycle1_af2pred (protein)
chain: EREEVLREAIELLEKTAEAAKALGTPAGEILAASARALARLLREQRDEISLEGAKGYLELAKQLAAGVEAA
B16: design_618_d4ffd631-0ea2-432e-ba0f-bd3d6297b2a0_2021_dldesign_0_cycle1_af2pred (protein)
chain: AALAAQGRAIARTMRIAVLNAATAAEAAAIADTFGTTLLNLADLASPEEQRAIVEATRAEAEEVAAENPEAGAAVAATAERLRAHVEA
B17: design_619_5728adc2-0aea-404f-92dd-a4575c53f550_740_dldesign_0_cycle1_af2pred (protein)
chain: GAAEEARRLVEEVEAALKEAEAAAAADAAEGLRAAGELAVLAAEAAARALRLGDEEAFRRISAAIARATALAQQLAA
B18: design_619_5728adc2-0aea-404f-92dd-a4575c53f550_1042_dldesign_0_cycle1_af2pred (protein)
chain: DAKEHAERALELAKEAAESGSVALASRAMQELALAINADPALGAEAAKEAAKIFAKNPELAGFGEAAVAIAA
B19: design_619_5728adc2-0aea-404f-92dd-a4575c53f550_577_dldesign_0_cycle1_af2pred (protein)
chain: AESIAREAVAQIAALAAAGVADPAAKGEQATAILQTAAAAQKAIRAAGGPESLLNAVQAAAGAAIAALVA
B20: design_618_d4ffd631-0ea2-432e-ba0f-bd3d6297b2a0_2309_dldesign_0_cycle1_af2pred (protein)
chain: AGLEIANKALQLAAEATAALKAAAKGTAAEVEALAKKYLDEAKKLKEQATTPQAKAAANIAISAVTTAKKAALAAVA
B21: design_618_d4ffd631-0ea2-432e-ba0f-bd3d6297b2a0_2461_dldesign_0_cycle1_af2pred (protein)
chain: STAFFQEATKLIEEAGEVANRVPEVAPLANKAITAASKAMLAAAQGNEAAAKAYFDEAKKLLEEAKKKAKELLE
B22: design_619_5728adc2-0aea-404f-92dd-a4575c53f550_930_dldesign_0_cycle1_af2pred (protein)
chain: GEVKEQAEKELKKLEEAAKKTEEEAKKAAKAGATVAAAQIKATVKAALKNAKELFEKDPEQGLQAAKAALQVAETLLESAKGLIKAA
B23: design_619_5728adc2-0aea-404f-92dd-a4575c53f550_252_dldesign_0_cycle1_af2pred (protein)
chain: AAKEIAKQAQEAGKAAIAAAEALGKAKDPEEAKQMQEIAKALQQNAQAAAKAGDAKVAQAALNALRGLLRNAEAALAAAK
B24: design_619_5728adc2-0aea-404f-92dd-a4575c53f550_74_dldesign_0_cycle1_af2pred (protein)
chain: DLDAVIATGMLALGKANAALAAARAGTATAAELEAAAAEAEAAAALAAALAAQSSTMAWLAAQLKKAAAELRAAAAKLKA
B25: design_619_5728adc2-0aea-404f-92dd-a4575c53f550_253_dldesign_0_cycle1_af2pred (protein)
chain: AAAAAEAAVAAAMAQINALVAEANRLLIEAQKTGNVELAKKAYELAEKAAAVGKATPALAKMAEALSKVVKEMAKATIKQAEAQA
B26: design_619_5728adc2-0aea-404f-92dd-a4575c53f550_130_dldesign_0_cycle1_af2pred (protein)
chain: DELFARLEELARALVEEAAKRSPELADIILESYEEGKKIAEELGFGPVTAIAIAAALALRRDPEAGALLRQVFVEVARAAIEAQ
B27: design_619_5728adc2-0aea-404f-92dd-a4575c53f550_189_dldesign_0_cycle1_af2pred (protein)
chain: DPATVRGLAAMAALALQAGVTGGPEVGAANLRNVAKLAAARGTPEAAEIAKKAEEAAKEADNPEKVKEYQAYFEEIAKA
B28: design_618_d4ffd631-0ea2-432e-ba0f-bd3d6297b2a0_2296_dldesign_0_cycle1_af2pred (protein)
chain: DKYATEAKKYAEEAEKLAKEAKKEAKKVGEAAKELAKQAEAAAKTAKIAAEGAEAATDPAARALALKVAEQAYKQAKKLLKEIKKL
B29: design_619_5728adc2-0aea-404f-92dd-a4575c53f550_766_dldesign_0_cycle1_af2pred (protein)
chain: MLGAEWARQQARRTAERAAELLAADPAAGAAAFARARTIVELAKGIDPEVGKAAQAEVEAIEAQAKAAAAAA
B30: design_619_5728adc2-0aea-404f-92dd-a4575c53f550_548_dldesign_0_cycle1_af2pred (protein)
chain: AALRHRTMAALFGRAVTLTGEAGRQAALNAAQMAAVLDPAAGAEFAAAIAEAAKATGDAGVHAVAAEFAAKEAAAAAAAAA
B31: design_619_5728adc2-0aea-404f-92dd-a4575c53f550_447_dldesign_0_cycle1_af2pred (protein)
chain: EELVKKAKEETTKLLEKAKEEAPGLGTLALNSFNNGFKEGVKEAYERLKKLYEWVTANATTPEQKKVAELIKKAYEVAKKAAEA
B32: design_619_5728adc2-0aea-404f-92dd-a4575c53f550_132_dldesign_0_cycle1_af2pred (protein)
chain: AEAAAALAAAMRAATDAAVAEAATGTGEGIAKALHVANLARAAAEANPETAAEHRAYAERALAAAKAAQAAAIAAA
B33: design_619_5728adc2-0aea-404f-92dd-a4575c53f550_149_dldesign_0_cycle1_af2pred (protein)
chain: SPAQEAARAEADRAAEAIAAFAKQIAAAASPELAKEVLAAAEKAAAALAAAKELPAEEARAATDAVWAAANRAAAAAMRQVLAQTT
B34: design_618_d4ffd631-0ea2-432e-ba0f-bd3d6297b2a0_1745_dldesign_0_cycle1_af2pred (protein)
chain: SAARLAEQRARAAELRERAEEALKRAEQVEKKNPAAGAAVRALVRQALRQVELGLADPENAERYLDSARRNLEVAQGIIDATL
B35: design_618_d4ffd631-0ea2-432e-ba0f-bd3d6297b2a0_2465_dldesign_0_cycle1_af2pred (protein)
chain: AAAAQAAAILAAAQQGINDTTALLEKYKDVATPETVALFNKALAYFSKAAALALRGTQPAEAAAALAKGQEEAKKGEELLKKEVE
B36: design_619_5728adc2-0aea-404f-92dd-a4575c53f550_605_dldesign_0_cycle1_af2pred (protein)
chain: GQVAVNAAKGVAKTAISYAERLAKVEGEEGKKFLEEVKKETTKLVEEAKKSTPEKAQQLLAELVDLMKEVAERAAAAEAAAAAAAA
B37: design_618_d4ffd631-0ea2-432e-ba0f-bd3d6297b2a0_1628_dldesign_0_cycle1_af2pred (protein)
chain: AAQAQADQITKAAAEAAIKSAKAMVDINLESARKLAEVAADLGKAAPATAAEIKAAAKAVIEEADKKEAEKA
B38: design_619_5728adc2-0aea-404f-92dd-a4575c53f550_521_dldesign_0_cycle1_af2pred (protein)
chain: GEEEELKKKQQEVAERAKEAAELAKEAAKLSGQTEVANAVEAAAKQAAAAAEADPSAVESQLKFVEQLLEIALAALAAAKAAAAAA

Molecular target: CD276, Q5ZPR3
Sequence (Q5ZPR3 whole entry): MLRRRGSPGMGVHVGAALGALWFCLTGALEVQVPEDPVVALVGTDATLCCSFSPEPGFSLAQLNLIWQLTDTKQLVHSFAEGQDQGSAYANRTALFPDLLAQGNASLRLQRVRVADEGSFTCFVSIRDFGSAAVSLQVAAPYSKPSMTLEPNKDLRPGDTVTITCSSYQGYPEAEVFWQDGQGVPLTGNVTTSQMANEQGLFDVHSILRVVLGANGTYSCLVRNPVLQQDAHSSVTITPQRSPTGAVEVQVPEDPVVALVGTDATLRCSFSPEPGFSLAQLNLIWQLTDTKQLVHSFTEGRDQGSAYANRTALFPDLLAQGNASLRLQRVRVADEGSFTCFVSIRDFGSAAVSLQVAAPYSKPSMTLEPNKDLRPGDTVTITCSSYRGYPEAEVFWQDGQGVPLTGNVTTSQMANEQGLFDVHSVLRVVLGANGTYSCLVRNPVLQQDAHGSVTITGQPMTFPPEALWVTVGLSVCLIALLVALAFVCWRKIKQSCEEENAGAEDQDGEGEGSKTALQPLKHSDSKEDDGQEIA

Binder | binding in a display sort
B1 | not found
B2 | not found
B3 | not found
B4 | not found
B5 | not found
B6 | not found
B7 | not found
B8 | not found
B9 | not found
B10 | not found
B11 | not found
B12 | not found
B13 | not found
B14 | not found
B15 | not found
B16 | not found
B17 | not found
B18 | not found
B19 | not found

Binder | binding in a display sort
B20 | not found
B21 | not found
B22 | not found
B23 | not found
B24 | not found
B25 | not found
B26 | not found
B27 | not found
B28 | not found
B29 | binds (active)
B30 | not found
B31 | not found
B32 | not found
B33 | not found
B34 | not found
B35 | not found
B36 | not found
B37 | not found
B38 | not found
